ST2 inh: blocks human ST2 binding to IL-33 | actives 2.3% (n = 78,000) | inhibition, % for hits at 17 µM | AlphaLISA ST2-Fc/biotin-IL-33 interaction, 1 h | AID 1259354; in the data active = inhibition above about 30%
Target sequence (Q01638 whole entry, looked up): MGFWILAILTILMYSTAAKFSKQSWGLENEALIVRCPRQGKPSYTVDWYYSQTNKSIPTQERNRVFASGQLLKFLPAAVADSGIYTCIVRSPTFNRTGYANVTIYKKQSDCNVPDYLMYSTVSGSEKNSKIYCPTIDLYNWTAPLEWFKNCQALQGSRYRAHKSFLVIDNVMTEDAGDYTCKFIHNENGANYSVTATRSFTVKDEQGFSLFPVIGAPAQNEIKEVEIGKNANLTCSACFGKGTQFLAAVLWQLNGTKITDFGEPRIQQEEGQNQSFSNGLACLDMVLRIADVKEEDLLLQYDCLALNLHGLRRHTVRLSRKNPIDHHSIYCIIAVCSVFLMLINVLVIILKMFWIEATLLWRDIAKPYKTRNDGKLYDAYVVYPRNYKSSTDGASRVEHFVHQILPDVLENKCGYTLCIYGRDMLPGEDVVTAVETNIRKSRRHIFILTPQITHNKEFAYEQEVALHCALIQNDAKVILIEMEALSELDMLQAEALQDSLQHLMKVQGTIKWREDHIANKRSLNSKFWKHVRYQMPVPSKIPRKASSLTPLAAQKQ
A number is an active result. The entries come from a sample that favours hits as a whole.

Screening O=C1c2c(O)cc(O)cc2OC(c2ccc(O)c(O)c2)C1O (stereo not given) returned ST2 inh inactive.
O=C(CS(=O)(=O)c1cn(Cc2ccc(Cl)cc2)c2ccccc12)N1CCCc2ccccc21 was read as ST2 inh inactive.
For O=C1/C(=C/C=C/c2ccco2)CC/C1=C\C=C\c1ccco1 the results were ST2 inh 96%.
`COc1ccc(/C=C2/C(=O)N(c3ccc(Cl)c(Cl)c3)N=C2C)cc1[N+](=O)[O-]` gave ST2 inh inactive.
COc1ccccc1Nc1cc(C(F)(F)F)nc2c(OC)ccc(OC)c12 was read as ST2 inh 39%.
`COc1ccc(-c2csc(/C(C#N)=C/c3ccc(Br)o3)n2)cc1` gave ST2 inh 42%.
CCC(C)n1c(=N)c(C(=O)NC2CCCCC2)cc2c(=O)n3ccccc3nc21 (stereo not given) was read as ST2 inh inactive.
CCN1/C(=C2/N=C(c3ccccc3)OC2=O)C=Cc2ccccc21 was read as ST2 inh 56.0%.
O=C(O)C1(O)CCN(c2cc(N3CCOCC3)ncn2)CC1 was read as ST2 inh inactive.
Screening Cc1ccc2nsnc2c1NC(=O)C(c1ccccc1)c1ccccc1 returned ST2 inh inactive.
Screening CCC(=O)NCCCc1nc2ccccc2n1C returned ST2 inh inactive.
Screening Cc1ccc(S(=O)(=O)Nc2cccc(C(=O)NN)c2)cc1 returned ST2 inh inactive.
Cc1ccc(N2NC(=O)/C(=C/c3ccc(Cl)cc3)C2=O)cc1Cl was read as ST2 inh inactive.
For O=C(O)CCNc1ccc(Br)cc1C(=O)O the results were ST2 inh inactive.
COc1ccc(S(=O)(=O)N=C2C=C(C(C)C)C(=O)C=C2C)cc1 was read as ST2 inh inactive.
For CCC(C(=O)Nc1cc(C)c(Cl)cc1OC)c1ccccc1 (stereo not given) the results were ST2 inh inactive.
Screening Cc1cc(C)c2ccc(NN)nc2c1O returned ST2 inh 34%.
For C=CCOc1ccc(/C=C2\C(=O)NN(c3cccc(Br)c3)C2=O)cc1OC the results were ST2 inh 34%.
Screening COc1ccc(OC)c(/C=C2/C=C(c3cc(OC)ccc3OC)OC2=O)c1 returned ST2 inh 41%.
CC(=O)NCCn1ccnc1-c1ccc(-c2ccco2)cc1 was read as ST2 inh inactive.
Screening O=C(c1ccccc1)c1cc(Br)ccc1O returned ST2 inh inactive.
`Clc1ccc(CO/N=C2/CCCc3nonc32)c(Cl)c1` gave ST2 inh inactive.
For CC1CCCN(CCCNS(=O)(=O)c2cccc3nonc23)C1 (stereo not given) the results were ST2 inh inactive.
Screening Cc1cc(-n2ccnc2C)n2c(nc3ccccc32)c1C#N returned ST2 inh inactive.
For Fc1ccccc1N1CCN(C2CCCN(Cc3ccc4c(c3)OCCO4)C2)CC1 (stereo not given) the results were ST2 inh inactive.
COC(=O)c1cc(CN2CCC3(CCCN(C)C3=O)C2)ccc1O (stereo not given) was read as ST2 inh inactive.
For C=C(C(=O)OC1CC2(C)C(O)CCC(O)(CO)C2C(O)C1C(=C)C(=O)OC)C(O)CO (stereo not given) the results were ST2 inh inactive.
CCc1c(C)c(C#N)c2nc3ccccc3n2c1NCCOC was read as ST2 inh inactive.
For Cc1ccsc1-c1nc(CN(C)Cc2cnn(C)c2C)c(C)o1 the results were ST2 inh inactive.
`COc1ccc(-c2nnc(-c3ccc(OC)cc3)o2)cc1` gave ST2 inh inactive.
`CCOC(=O)C1=C(C)N=C2SCCC(=O)N2C1c1cccc(OC(C)=O)c1` (stereo not given) gave ST2 inh inactive.
Screening O=C(NC(=C(Cl)Cl)S(=O)(=O)c1ccccc1)c1ccc(Cl)cc1 returned ST2 inh inactive.
CC(=O)OC(C)C(/C=C/C(O)C(O)C1CC=CC(=O)O1)OC(C)=O (stereo not given) was read as ST2 inh inactive.
For CN1CCN(C(=O)CC[C@@H]2CNC(=O)[C@@H]3C[C@H](NC(=O)Nc4ccccc4)CN23)CC1 the results were ST2 inh inactive.
CC1(C(=O)Nc2ccc3c(c2)OC2(CCCCC2)O3)CC1(Cl)Cl (stereo not given) was read as ST2 inh inactive.
Screening Nc1ccc2c(c1)OC1(CCCCC1)O2 returned ST2 inh 37.0%.
COc1ccc(/C=C2/C(=O)N(c3ccc(Cl)c(Cl)c3)N=C2C)cc1Br was read as ST2 inh inactive.
CCSC1=N/C(=C\c2cc3c(cc2Cl)OCO3)C(=O)S1 was read as ST2 inh inactive.
CC1(C)CC(=O)C2=C(C1)Nc1nc(SCc3ccccc3)nn1C2c1ccc(O)cc1 (stereo not given) was read as ST2 inh inactive.
For Cc1nnsc1CN(C)CC(=O)NC1CCCCCCC1 the results were ST2 inh inactive.
For COc1ccc(/C=C(/NC(=O)c2ccco2)C(=O)Nc2ccc(OC)cc2)cc1 the results were ST2 inh inactive.
COc1ccc(CCNc2nc(C)cc(C(F)(F)F)n2)cc1OC was read as ST2 inh inactive.
Screening O=C(C1Cc2ccccc2O1)N1CC(c2ccncc2)C1 (stereo not given) returned ST2 inh inactive.
Cc1ccc(CN2CCC=C(CCNC(=O)c3ccco3)C2)cc1 was read as ST2 inh inactive.
`CN(CC(=O)N1CCn2c1nc1ccccc12)S(=O)(=O)c1ccc2c(c1)CCC(=O)N2` gave ST2 inh inactive.
O=C1OC(Nc2ccc(Cl)cc2Cl)c2ccccc21 (stereo not given) was read as ST2 inh inactive.
Screening O=C(CCc1nc(-c2ccccc2F)no1)N[C@H]1COC[C@@H]1N1CCCCC1 returned ST2 inh inactive.
COc1ccc(CNC(=O)c2cc3cc4ccc(OC)cc4nc3o2)cc1 was read as ST2 inh inactive.
For Cc1ccsc1CN(C)C(=O)CCN1CCCCO1 the results were ST2 inh inactive.
`CCCOC(=O)C1=C(C)NC2=C(C(=O)C(C(=O)OC)C(C)C2)C1c1ccc(O)c(OC)c1` (stereo not given) gave ST2 inh inactive.
Screening COc1ccc(-n2c(CCN)n[nH]c2=O)cc1OC returned ST2 inh inactive.
Screening O=[N+]([O-])c1cc(C(F)(F)F)ccc1N1CCN(CCOc2nonc2-c2ccccc2)CC1 returned ST2 inh 45%.
C=CC1(C)CC(OC(=O)/C(=C\COC(C)=O)CO)C(C(=C)C(=O)OC)C(O)C1C(=C)CO (stereo not given) was read as ST2 inh inactive.
COc1ccc(CNc2ccccc2C(=O)O)cc1 was read as ST2 inh inactive.
`O=C1NN(c2cccc(Cl)c2)C(=O)/C1=C\c1cccn1-c1ccc([N+](=O)[O-])cc1` gave ST2 inh 59%.
For CC1CCN(CN2CC(Cn3c4ccccc4c4ccccc43)OC2=O)CC1 (stereo not given) the results were ST2 inh inactive.
`CCCOc1ccc(C(=O)Nc2cc(-c3nc4ncccc4o3)ccc2C)cc1` gave ST2 inh inactive.
`CCC(Nc1cccc(OC)c1)C(=O)NC1(CO)CCCC1` (stereo not given) gave ST2 inh inactive.
Oc1ccccc1/C=C/c1nc(-c2ccccc2O)n(-c2ccccc2)n1 was read as ST2 inh 36.0%.
Screening COc1ccc(CNC(=O)c2cc3cc4ccc(OC)cc4nc3s2)c(OC)c1 returned ST2 inh inactive.
For COc1cc([N+](=O)[O-])ccc1NC(=O)C(C)(C)Oc1ccc(Cl)cc1 the results were ST2 inh 30.0%.

Screening data deposited in PubChem BioAssay by Paczesny and Yang Labs, IUPUI and University of Michigan.
